Assay results as given in the supplement of paper PMC11732987, “Enantioselective OTUD7B fragment discovery through chemoproteomics screening and high-throughput optimisation” (Communications Chemistry, 2025).

Legend:
Test in all cases: log2 ratio of Biotin-Ahx-Ub-VS probe labelling (fragment/DMSO); higher = less target engagement (more negative = stronger competition), active = hit call of the paper (q ≤ 0.05, log2 ratio ≤ -1)
Conditions in all cases: compound concentration: 200 uM; treatment time: 3 h
[1] = target: T1, USP19 (UniProt O94966)
T1 sequence (whole entry): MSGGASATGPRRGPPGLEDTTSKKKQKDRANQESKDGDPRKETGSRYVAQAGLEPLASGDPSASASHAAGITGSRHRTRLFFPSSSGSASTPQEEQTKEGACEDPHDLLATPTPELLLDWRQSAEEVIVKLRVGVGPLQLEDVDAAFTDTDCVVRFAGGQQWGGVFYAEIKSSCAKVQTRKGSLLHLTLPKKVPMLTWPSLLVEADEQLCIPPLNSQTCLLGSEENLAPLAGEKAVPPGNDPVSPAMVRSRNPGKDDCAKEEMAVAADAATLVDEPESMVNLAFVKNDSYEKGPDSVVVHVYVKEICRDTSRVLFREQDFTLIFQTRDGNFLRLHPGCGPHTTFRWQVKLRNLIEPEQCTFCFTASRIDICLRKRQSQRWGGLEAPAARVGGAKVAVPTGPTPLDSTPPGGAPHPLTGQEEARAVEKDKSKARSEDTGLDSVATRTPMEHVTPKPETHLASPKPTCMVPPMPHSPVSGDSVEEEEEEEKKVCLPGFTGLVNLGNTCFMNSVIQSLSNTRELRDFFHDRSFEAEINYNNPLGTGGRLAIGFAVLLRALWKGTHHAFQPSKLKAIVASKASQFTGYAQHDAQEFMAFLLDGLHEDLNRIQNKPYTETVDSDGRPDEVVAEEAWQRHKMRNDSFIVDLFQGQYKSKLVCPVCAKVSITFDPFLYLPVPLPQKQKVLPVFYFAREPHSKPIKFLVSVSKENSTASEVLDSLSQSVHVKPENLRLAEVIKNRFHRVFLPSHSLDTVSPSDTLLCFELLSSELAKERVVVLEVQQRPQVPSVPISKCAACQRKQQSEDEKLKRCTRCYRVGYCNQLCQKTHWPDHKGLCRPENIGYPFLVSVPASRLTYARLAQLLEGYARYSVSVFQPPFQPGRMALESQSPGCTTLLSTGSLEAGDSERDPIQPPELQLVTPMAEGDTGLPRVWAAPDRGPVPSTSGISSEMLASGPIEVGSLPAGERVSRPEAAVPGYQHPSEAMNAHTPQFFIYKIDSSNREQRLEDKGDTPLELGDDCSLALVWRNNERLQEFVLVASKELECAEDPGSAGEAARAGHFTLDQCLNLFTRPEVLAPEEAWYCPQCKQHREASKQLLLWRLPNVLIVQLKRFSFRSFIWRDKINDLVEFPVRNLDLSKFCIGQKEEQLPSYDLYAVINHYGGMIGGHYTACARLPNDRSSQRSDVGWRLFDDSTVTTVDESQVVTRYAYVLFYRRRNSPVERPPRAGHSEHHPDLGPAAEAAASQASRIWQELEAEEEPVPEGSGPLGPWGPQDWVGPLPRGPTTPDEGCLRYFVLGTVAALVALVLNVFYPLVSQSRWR
Procedure, shortened: (§1)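 Labelled DUBs from HEK293T lysate were NeutrAvidin-enriched, digested with LysC and trypsin, and run by diaPASEF LC-MS/MS. Before that, each 495 µg sample in Tris/CHAPS/IGEPAL buffer with protease inhibitors was treated in triplicate with fragment at 200 µM or vehicle for 3 h, then with Biotin-Ahx-Ub-VS at 0.5 µM final for 1 h. Values are average log2 ratios of fragment over vehicle by unpaired t-test, based on global-median-normalised Spectronaut label-free quantities from proteins with ≥2 unique peptides.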

[2] = target: T2, USP22 (UniProt Q9UPT9)
T2 sequence (whole entry): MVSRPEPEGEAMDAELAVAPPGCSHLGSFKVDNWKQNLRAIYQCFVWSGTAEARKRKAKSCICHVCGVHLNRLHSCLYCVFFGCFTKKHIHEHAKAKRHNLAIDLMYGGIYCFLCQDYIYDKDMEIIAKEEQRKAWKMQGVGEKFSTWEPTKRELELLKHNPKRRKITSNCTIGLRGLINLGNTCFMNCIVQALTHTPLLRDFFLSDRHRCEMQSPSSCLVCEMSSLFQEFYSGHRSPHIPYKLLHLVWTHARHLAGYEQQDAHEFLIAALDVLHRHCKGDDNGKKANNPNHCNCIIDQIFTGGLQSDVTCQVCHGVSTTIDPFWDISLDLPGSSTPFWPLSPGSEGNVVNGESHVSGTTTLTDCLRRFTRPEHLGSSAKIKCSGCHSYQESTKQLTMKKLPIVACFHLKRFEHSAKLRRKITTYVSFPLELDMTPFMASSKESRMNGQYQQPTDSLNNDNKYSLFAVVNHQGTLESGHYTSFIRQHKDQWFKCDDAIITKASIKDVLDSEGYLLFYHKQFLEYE
Procedure, shortened: as §1

[3] = target: USP24 (UniProt Q9UPU5)
USP24, sequence (Q9UPU5 whole entry): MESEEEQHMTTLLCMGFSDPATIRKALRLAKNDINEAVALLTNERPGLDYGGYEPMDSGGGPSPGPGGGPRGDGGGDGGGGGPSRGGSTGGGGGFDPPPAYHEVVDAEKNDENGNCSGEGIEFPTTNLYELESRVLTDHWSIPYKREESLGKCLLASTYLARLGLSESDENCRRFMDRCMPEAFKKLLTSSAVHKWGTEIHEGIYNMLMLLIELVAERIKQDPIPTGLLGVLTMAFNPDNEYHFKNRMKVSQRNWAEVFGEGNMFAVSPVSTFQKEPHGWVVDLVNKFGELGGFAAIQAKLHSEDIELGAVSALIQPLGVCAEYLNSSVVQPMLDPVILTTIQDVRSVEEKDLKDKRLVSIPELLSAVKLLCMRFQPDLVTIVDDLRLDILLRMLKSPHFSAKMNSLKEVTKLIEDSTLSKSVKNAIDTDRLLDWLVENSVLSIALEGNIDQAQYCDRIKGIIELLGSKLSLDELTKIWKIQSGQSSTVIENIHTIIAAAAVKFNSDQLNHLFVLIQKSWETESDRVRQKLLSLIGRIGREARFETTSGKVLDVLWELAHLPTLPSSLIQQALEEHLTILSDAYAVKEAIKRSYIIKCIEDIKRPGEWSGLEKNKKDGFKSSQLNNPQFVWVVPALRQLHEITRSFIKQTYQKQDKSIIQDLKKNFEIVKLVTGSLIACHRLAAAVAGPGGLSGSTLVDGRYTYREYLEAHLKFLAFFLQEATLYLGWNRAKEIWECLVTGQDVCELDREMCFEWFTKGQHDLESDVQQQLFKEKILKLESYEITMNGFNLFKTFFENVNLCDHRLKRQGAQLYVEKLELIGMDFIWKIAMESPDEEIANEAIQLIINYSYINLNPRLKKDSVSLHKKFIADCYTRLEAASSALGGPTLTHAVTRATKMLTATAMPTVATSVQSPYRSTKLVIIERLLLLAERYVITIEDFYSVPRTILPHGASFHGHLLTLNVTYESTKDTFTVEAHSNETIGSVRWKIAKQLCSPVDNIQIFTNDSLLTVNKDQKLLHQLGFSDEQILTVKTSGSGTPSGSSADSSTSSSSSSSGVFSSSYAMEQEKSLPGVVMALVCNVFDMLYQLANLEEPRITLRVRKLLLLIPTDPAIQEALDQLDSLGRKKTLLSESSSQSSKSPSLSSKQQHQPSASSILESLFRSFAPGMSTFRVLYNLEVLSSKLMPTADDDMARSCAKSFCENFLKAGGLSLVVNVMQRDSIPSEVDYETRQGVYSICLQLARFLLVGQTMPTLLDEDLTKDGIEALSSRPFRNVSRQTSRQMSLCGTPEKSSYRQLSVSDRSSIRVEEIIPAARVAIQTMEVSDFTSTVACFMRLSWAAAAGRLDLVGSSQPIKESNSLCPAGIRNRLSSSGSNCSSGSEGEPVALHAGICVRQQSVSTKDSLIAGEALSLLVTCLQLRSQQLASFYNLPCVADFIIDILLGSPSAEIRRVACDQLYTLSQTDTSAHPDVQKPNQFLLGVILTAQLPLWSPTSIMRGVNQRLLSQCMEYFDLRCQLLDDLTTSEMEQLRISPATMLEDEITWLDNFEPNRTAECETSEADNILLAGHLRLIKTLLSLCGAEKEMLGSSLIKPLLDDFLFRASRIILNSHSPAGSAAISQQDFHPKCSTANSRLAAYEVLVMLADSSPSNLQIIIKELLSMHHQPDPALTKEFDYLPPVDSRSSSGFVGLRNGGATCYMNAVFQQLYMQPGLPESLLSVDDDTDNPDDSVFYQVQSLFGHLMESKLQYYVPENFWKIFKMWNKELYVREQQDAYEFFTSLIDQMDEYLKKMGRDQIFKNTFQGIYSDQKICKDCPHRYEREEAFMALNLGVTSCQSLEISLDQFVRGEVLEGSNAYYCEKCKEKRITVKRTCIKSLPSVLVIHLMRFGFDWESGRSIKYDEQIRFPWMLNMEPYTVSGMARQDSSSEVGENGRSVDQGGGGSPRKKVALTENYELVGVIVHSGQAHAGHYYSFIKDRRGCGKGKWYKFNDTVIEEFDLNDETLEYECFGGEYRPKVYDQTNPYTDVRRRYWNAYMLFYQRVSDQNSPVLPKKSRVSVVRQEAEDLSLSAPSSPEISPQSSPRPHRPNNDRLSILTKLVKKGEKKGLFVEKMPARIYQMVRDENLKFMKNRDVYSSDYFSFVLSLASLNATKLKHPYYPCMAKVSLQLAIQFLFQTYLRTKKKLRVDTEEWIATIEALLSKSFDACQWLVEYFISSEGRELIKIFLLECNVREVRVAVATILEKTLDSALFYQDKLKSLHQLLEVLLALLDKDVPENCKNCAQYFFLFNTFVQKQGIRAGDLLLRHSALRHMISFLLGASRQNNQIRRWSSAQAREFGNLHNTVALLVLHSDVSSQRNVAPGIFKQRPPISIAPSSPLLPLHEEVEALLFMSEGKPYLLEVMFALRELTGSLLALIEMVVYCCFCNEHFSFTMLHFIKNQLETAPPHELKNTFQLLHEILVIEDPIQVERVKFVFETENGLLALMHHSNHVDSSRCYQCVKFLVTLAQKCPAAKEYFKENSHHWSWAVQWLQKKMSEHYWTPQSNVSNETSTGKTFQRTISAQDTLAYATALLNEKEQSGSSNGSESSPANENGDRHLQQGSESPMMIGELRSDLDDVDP
Procedure, shortened: as §1

[4] = target: T3, USP25 (UniProt Q9UHP3)
T3 sequence (whole entry): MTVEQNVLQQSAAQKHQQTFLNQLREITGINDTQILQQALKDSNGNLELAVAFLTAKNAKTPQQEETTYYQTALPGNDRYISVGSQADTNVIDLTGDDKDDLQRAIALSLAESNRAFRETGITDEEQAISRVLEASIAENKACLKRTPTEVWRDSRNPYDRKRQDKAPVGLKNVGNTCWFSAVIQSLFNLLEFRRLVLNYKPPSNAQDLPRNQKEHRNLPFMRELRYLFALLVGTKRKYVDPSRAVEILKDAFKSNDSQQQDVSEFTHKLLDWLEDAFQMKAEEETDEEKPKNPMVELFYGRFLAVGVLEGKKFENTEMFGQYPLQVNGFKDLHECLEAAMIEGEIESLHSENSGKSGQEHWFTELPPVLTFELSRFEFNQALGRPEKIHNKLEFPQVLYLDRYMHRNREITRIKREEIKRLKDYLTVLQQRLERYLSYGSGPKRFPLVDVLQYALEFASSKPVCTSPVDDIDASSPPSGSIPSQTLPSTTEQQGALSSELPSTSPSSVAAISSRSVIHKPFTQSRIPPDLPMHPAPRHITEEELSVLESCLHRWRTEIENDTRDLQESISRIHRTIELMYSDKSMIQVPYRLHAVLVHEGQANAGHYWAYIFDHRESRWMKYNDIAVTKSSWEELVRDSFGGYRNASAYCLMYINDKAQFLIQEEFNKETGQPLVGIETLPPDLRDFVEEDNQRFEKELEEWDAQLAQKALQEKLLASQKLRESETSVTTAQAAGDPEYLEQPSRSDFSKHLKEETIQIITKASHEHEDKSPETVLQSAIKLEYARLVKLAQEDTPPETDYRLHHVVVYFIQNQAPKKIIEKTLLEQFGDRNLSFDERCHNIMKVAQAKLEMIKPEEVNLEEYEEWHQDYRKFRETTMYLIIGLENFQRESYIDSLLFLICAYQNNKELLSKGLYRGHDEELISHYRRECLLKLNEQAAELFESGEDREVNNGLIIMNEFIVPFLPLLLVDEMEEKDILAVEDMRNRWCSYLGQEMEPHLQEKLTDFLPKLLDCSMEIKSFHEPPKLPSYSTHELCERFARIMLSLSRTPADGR
Procedure, shortened: as §1

[5] = target: T4, USP28 (UniProt Q96RU2)
T4 sequence (whole entry): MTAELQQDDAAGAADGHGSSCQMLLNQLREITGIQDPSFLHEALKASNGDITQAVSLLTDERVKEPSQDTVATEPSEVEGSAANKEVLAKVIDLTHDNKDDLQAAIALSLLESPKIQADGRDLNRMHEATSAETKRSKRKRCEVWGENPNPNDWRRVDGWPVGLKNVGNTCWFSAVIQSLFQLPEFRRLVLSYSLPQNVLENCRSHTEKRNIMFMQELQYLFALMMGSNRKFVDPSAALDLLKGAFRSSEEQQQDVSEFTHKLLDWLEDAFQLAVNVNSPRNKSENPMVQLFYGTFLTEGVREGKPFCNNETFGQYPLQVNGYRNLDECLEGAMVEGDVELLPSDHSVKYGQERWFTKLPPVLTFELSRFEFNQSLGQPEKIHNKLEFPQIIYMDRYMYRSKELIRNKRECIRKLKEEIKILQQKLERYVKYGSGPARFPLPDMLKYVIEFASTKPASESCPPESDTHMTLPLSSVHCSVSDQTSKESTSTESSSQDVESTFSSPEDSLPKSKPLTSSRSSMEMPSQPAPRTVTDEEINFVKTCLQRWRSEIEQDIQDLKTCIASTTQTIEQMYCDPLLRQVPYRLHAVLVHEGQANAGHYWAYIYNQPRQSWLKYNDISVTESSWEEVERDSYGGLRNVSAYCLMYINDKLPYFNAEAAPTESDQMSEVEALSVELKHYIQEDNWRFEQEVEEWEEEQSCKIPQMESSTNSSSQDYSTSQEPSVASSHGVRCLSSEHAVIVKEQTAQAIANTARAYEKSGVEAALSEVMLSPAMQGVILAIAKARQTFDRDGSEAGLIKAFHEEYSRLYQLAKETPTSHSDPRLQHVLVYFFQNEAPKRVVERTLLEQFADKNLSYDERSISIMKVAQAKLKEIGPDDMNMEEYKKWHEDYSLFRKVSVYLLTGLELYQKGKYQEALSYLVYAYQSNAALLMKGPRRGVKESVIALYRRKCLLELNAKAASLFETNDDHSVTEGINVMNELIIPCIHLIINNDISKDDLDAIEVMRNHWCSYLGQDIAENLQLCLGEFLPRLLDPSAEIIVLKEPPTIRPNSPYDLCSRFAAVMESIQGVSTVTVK
Procedure, shortened: as §1

Measured: log2 ratio of Biotin-Ahx-Ub-VS probe labelling

Cl.O=C(CCl)N1CCCC(c2ncc[nH]2)C1 (stereo not given)
inactive: [1] -0.0532 | [2] 0.0588 | [3] -0.108 | [4] -0.511 | [5] -0.212
